The text below walks through data of PubChem BioAssay AID1508600 (Functional Genomics Laboratory (NCATS/FGL), 2020).

Among all 53,000 sequences or so, about 3,700 (7%) were called active.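 Rule for the calls: active = gene knockdowns whose robust z-score for IL-1 alpha signal is at least 2 or at most -2, so actives lie on both sides; inactive = the rest.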 Only a selection was taken, and actives are over-represented in it overall.

The experiment can be described thus: Components of the Cytosolic LPS Sensing Pathway: Gene Identification via Genome-wide siRNA Screen.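 Note: robust z of the log signal after scaling to non-targeting control siRNA wells of the plate.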 Particulars: RAW264.7 macrophages, IL-1a HTRF, actives lie on both sides, screened at 100 nM (by protocol), cells primed 5 h with Pam3CSK4 first. The gist of the method: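 Knockdown: 100 nM siRNA, 48h, RAW264.7. Stimulation: Pam3CSK4 5 h, then LipidA via TransIT-TKO 24 h. Output: supernatant IL-1a HTRF, negative-control-normalized, log robust z-score; viability by CellTiter-Glo.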
Regarding GGUGGAGGAUUUUUCAGAUTT against Hs6st2, the z-score was 2.42 (active).

With “GGAGAAGGUAGUUCUGAAATT against Slc7a11”, the z-score is -0.349 (inactive). In the case of GGCAGCAAAGUCAAGAUGUTT against Msgn1, the z-score is -1.82 (inactive). The value for GCGGAUUAACCUCUGUGGCTT against Igfl3 was 0.244 (inactive); that for GCAAAAAAUCACUUCGAGUTT against Mgat4a was -0.377 (inactive). The value for GGAGCAUCUAUGAUUACAATT against Iqcg was 3.24 (active); that for GGCUUAAGGUGAGAUAUUCTT against Sp9 was -0.524 (inactive). As to GGACAAAGAAUCCAAAAUATT against Etv6, the z-score was 2.25 (active). To GGAAAUCCAGAAGCGUGUGTT against Gtpbp3 belongs -0.436 (inactive); to GGGUUAAGGUAGUUUCUAATT against 4930579C12Rik, 0.613 (inactive). In the case of CGGCUCACUAGCAGUGUCUTT against Ppm1b, the z-score is -0.209 (inactive). To GCUUGUGCGAGUGUUGGAUTT against Has1 belongs 2.21 (active). To GGACAAAGUCUAGAAACUATT against Lrrc2 belongs 0.26 (inactive); to CCCUCACUAUAACACUAUUTT against Six5, -0.418 (inactive); to GCCACCUAAUUUACAAUCUTT against Ccn3, 0.573 (inactive). The value for GGUUAUGAGGCUUAAUAAATT against Atxn7l1 was 0.965 (inactive); that for GGAAUGAGGUUUGUAGACUTT against Arsg was -0.765 (inactive). As for UCCUAGAGUCAUCAUCAUATT against A530064D06Rik, the z-score was -0.44 (inactive). The value for GGAUGCAGUACGAAAUUCUTT against Psmd1 was -2.93 (active); that for GGUGAGUUCAUGGUUUCCUTT against Txnl4b was -0.142 (inactive); that for GCCUGUUCCGCCAUUCAUGTT against Flii was -0.2 (inactive). Take GGUAUUCUUUGAAGAAAACTT against Tbc1d14: the z-score is 1.17 (inactive). To GGCUAACCUGAGCAAACAGTT against Plvap belongs -2.21 (active); to GCUUUCUUUUGCACUUGAATT against Ctc1, -1.1 (inactive). The value for GGCCUUCGAAAUAAUUCUGTT against Ppp1r14d was -0.605 (inactive); that for AGAAGAUACCGAUCAAGCGTT against Nsmce3 was 0.049 (inactive); that for GGCUGGCAAACUCAAAAAATT against Zfp385c was -0.813 (inactive).

As to GGUUCUAGGCAGUUUGAUATT against Tlnrd1, the z-score was 1.64 (inactive). For the sequence GACUCCCAGCUGGCUAUGATT against Ifna9, the z-score is 0.583 (inactive). To GGACAAAAGGCAAUCUACATT against Mettl18 belongs 2.8 (active); to GGAUCCUCACCAAGAUUACTT against Mrps22, 0.391 (inactive). The value for GCAUAGCAAUGAAAAUCUATT against Lrit2 was 1.06 (inactive); that for GGUGACAACACUUGUCAACTT against Ctnna2 was -0.551 (inactive). Take GCCCAGAAAUAUAAUCAAATT against Bub1: the z-score was 2.17 (active). With GGCCUCAUGCAGGAACAUUTT against Polr2d, the z-score is -2.34 (active). The value for GGCAAUUUGGAUACCAGGATT against Zfp24 was -0.563 (inactive); that for GGUGACAAACCGAUACUUGTT against Cope was -0.966 (inactive); that for GCUCAACAAGGAUACGGUGTT against Tnfrsf11a was 0.704 (inactive). Take GGCAAUUUCUAAACAGGGATT against Atp6v1f: the z-score is -2.01 (active). To GGCUCAUGGUUAUUGUAAUTT against Olfr1198 belongs -0.385 (inactive); to CCUUUUAGUGAAAAUAGCATT against A430010J10Rik, -0.924 (inactive).

With GGCAAUUCAAACAAUGCAGTT against Orm1, the z-score is -1.41 (inactive).

GGGUGAAAGCUGACUUUAATT against Rnh1: the z-score is -1.57 (inactive).

Turning to GCUUCAACCCGGUCACACUTT against Kif6, the z-score was 2.81 (active). In the case of GGAUAACCUAAUGUAGAUATT against Nphs2, the z-score was -0.0675 (inactive).

In the case of UUCUUGACAGCUGGAAGAGTT against Irgc1, the z-score was 0.12 (inactive). To GGCCUUGUAUCUCUUUACATT against Hdgf belongs 0.425 (inactive); to CCAGGUGAAAACCAGGAUATT against Olfr205, 0.925 (inactive); to GGAUUUCUGUGGAGAUGGGTT against Cchcr1, 0.444 (inactive). To GGAUUUGAAAUAGGAAUAGTT against Sh3yl1 belongs 0.689 (inactive). As for GGUAGAAGAAUUGUUUGUGTT against Tcp11l1, the z-score is 0.967 (inactive).

Regarding GGUUGUUGGUCUUCUGUGATT against Nme3, the z-score is -1.27 (inactive). To GGCCACUUCGUGUUCUUUUTT against Hoxa10 belongs 2.08 (active); to GGAUUCCAAUUUUAUUCCATT against Brca1, 1.57 (inactive); to GCCUGCACUGUUGAACUAGTT against Tomm40l, -1.09 (inactive).

Regarding GGUGAGCUUGGUUUCUAAATT against Gdf15, the z-score was 2.28 (active). The value for CCUGUGCCUCGUUUUAUUUTT against Fam161a was 0.807 (inactive). The value for GGAGAGAAUCAGAGAGAACTT against Akr1c18 was 0.276 (inactive); that for GGAGACCUGGCAAAUGUAATT against Dctn5 was 0.884 (inactive).

Turning to CCUAGGUGUCACCAUGAACTT against Ssx9, the z-score is 2.02 (active). Regarding CCAGACUGAGAAGAUAUGATT against Meox2, the z-score was -0.146 (inactive).

For the sequence GCCUCAUCGUCAUCGCCAATT against Gpbar1, the z-score is -0.897 (inactive). To CCAGAGCCCAAGCCAAGUUTT against Nanos3 belongs 0.639 (inactive); to GCAGUAAGCUUUUGCUAAATT against Zfp334, 1.26 (inactive); to GGAUCAAAUUCUACCUUAGTT against Tbc1d5, -0.595 (inactive). To GGUCAUUUCAAGUGCUAAGTT against Adgra1 belongs 2.76 (active); to GGUGAGCAAAGCCAAGAAGTT against Sgpl1, -1.42 (inactive); to GGUCUACGCGCUCUAUGAATT against Gpr150, -1.03 (inactive). To CCUACUAACAACAAGAGCATT against Pcdhga5 belongs 0.021 (inactive); to GGAAGUUUGAGUUUGAGCUTT against Fbxl21, 1.79 (inactive). As to GGGACUUUGGUCAAUAAUGTT against Tcf19, the z-score was 0.247 (inactive). The value for GCCAAUACACGUCUACUGATT against Gm1553 was -0.0632 (inactive); that for GCAUACCAAUCACAGUCGATT against Dync2li1 was -2.55 (active).

As for GGGAUUGGGUAUUUUUUAGTT against B4galt1, the z-score was -0.432 (inactive).

Regarding CCCUAGUGAUAAGGAAUGCTT against Cxcl9, the z-score is 0.228 (inactive). The value for GGUAGUGCCAUAAUUUCUGTT against Nipal2 was -0.782 (inactive); that for GGUAUGAUGAAAAUACACATT against Mmp1a was 2.56 (active). As for GCAUCAUACUGACCUGAGATT against Gml2, the z-score is -1.25 (inactive).

On to CGGCACACUAAGAAACGGATT against Odf3l1, for which the z-score was 0.152 (inactive).

As for GCAUCUCAGCUCUGAUUUATT against Fgfbp3, the z-score is 0.758 (inactive). The value for GGAAGACAACUGUUGUGGCTT against Dagla was -0.54 (inactive); that for CGCCACACACCAUCACAUUTT against Scap was -0.0743 (inactive). The value for CGACUAAGGAUGAAAAGCATT against Apbb1ip was -3.04 (active); that for CCAAAGGUUACCAGGAAGCTT against Pcsk4 was 0.124 (inactive); that for GGCCAUUGCCUCUUCUACUTT against Plekha4 was -0.225 (inactive). The value for GUUACUUUGAUGUUGUCUATT against Pdgfrl was 0.817 (inactive).

As for GUGGCGAUAUCCAGAGAUGTT against Vmn1r18, the z-score is 0.261 (inactive). The value for GGGUAUUCCUUCCAACACCTT against Lrrc4 was -2.14 (active). Turning to CCAGGCAGCUAAACUGUGUTT against Tex11, the z-score was -0.11 (inactive).

On to CCUUCUAAGAGAAAAACGUTT against Eps15, for which the z-score is 0.198 (inactive). To CGAAGAUUACCUUUCAAGATT against St6galnac3 belongs 0.371 (inactive); to GGGCAACCCACAAUAAAAATT against B9d1, -1.66 (inactive). To GUUCAUGUCUAUCCUGUCUTT against Hba-x belongs -2.45 (active); to CCAAGAUCGAUCAUUUUGGTT against Gm527, -0.794 (inactive). To GGAUUUUCACCAACAGCCUTT against Gh belongs 0.046 (inactive); to GGGAAGCAUGCAGAACAGCTT against Parg, -1.42 (inactive); to GGCCAGAGACAGUUAUCUUTT against Sptssb, 2.43 (active). As for GGCUUGAAGUUCAUUUAUUTT against Nkiras2, the z-score is -1.03 (inactive). The value for GGUCAUUGGUAGGUCCACUTT against Rusc2 was 0.338 (inactive). To GCAUCAUUAUCUUACCAACTT against Olfr826 belongs -0.994 (inactive). Consider GGGCAAGGAGACAGAAUUCTT against Fgf18, for which the z-score is 0.927 (inactive).

In the case of GGUCCAGAUUGCUUAGAUGTT against Zbtb11os1, the z-score was -0.398 (inactive). The value for GGCCGUUUCCUACCUCAUGTT against Cckbr was -1.09 (inactive); that for GGAGCUGAAGCCAUUCAACTT against Gpx6 was 2.08 (active). The value for GCUGACUGCCAAGGAUUUUTT against Ogn was -0.135 (inactive); that for CGAGCUGAACAGAAUGAUATT against Krt85 was 0.265 (inactive). The value for CGGCAUGCUGUGGAAAAAGTT against Btrc was -0.869 (inactive); that for GGGUGUGCUUCAUAUCAAATT against 2210407C18Rik was 0.812 (inactive).
